This is a sample that favours compounds with a hit; in the whole collection about 2.7% have one here.
F508del corr: correctors of CFTR F508del function in bronchial epithelial cells; CFBE cells, YFP halide quenching; stimulated with forskolin plus potentiator P3; % fluorescence drop versus neutral controls; activity (quench increase), % at 7.58 µM; 350,000 tested, 0.36% active;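 active = mean added fluorescence quench of at least 8% versus neutral control, with both replicates also reaching 8%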;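 also: cells transiently co-express mutant CFTR-F508del with the halide-sensitive YFP; corrector assay measuring rescue of mutant channel to the surface after 24 h compound exposure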
Wnt act: activators of Wnt/beta-catenin signaling | Wnt/beta-catenin reporter cell assay, activator, plate reader | activation, % at 9.35 µM | 300,000 tested, 1.2% active; in the data active = activation above about 30%, passing the limit was not always enough;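 also: 0% = neutral control wells and 100% = positive control wells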
Env fusion inh: blocks HIV Env-driven cell-cell fusion; HeLa-JRFL Env/CEM21 cell fusion, luciferase; inhibition, % at 12.3 µM; 360,000 tested, 1.1% active;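 active = mean replicate inhibition score of at least 50 and every replicate individually at or above 50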;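 also: 0% = plate neutral controls and 100% = maraviroc near 300 nM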
INS-1E GSIS act: GLuc luminescence reporter in INS-1E cells, primary screen for activators of glucose-dependent secretion of insulin; INS-1E GLuc reporter insulin secretion, 2-3 h; activation, % at 16.6 µM; 370,000 tested, 0.61% active; AID 743287;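 active = lowest replicate activation of at least 40%, so every replicate reaches that level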;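 also: 0% = median of neutral control wells and 100% = median of IBMX positive control wells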
MITF TRPM1 HTS: MITF TRPM1 promoter activation in melanoma cells; 300,000 tested, 0.75% active; activation, % at 12.5 µM; SK-MEL-5 TRPM1-promoter luciferase, 24 h; % of positive control, neutral wells = 0;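 active = mean activation of at least 80% with every replicate also reaching 80%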;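 also: 0% = neutral control wells and 100% = parthenolide positive control wells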
* marks the source's active call; other numbers are inactive results; i = inactive; ? = inconclusive; . = not tested or not shown; [ ] = another dose, or the depositor's remark.

SMILES	F508del corr	Wnt act	Env fusion inh	INS-1E GSIS act	MITF TRPM1 HTS
Cc1ccc(/C=N/Nc2ccc(C(=O)O)cc2)s1	3	-4	64*	-9	-82
N#C/C(=C\c1cn(CCOc2ccccc2)c2ccccc12)C(=O)NCc1cccs1	.	.	5	99*	-4
CC(C)(C)c1ccc(C(=O)NCCc2ccccc2)cc1	-2	29	-68	-5	?
Cc1cccc(-c2noc(-c3csc([C@@H]4C[C@H](O)[C@@H](CO)O4)n3)n2)c1	-2	46*	-109	-2	.
COc1ccc(-c2nc(CS(=O)CC(=O)NCc3ccco3)c(C)o2)cc1OC (stereo not drawn)	7	11	73*	.	.
CCOc1ccc(NC(=O)COc2ccccc2)c([N+](=O)[O-])c1	-3	2	-82	.	130*
O=C1CC(c2cccc([N+](=O)[O-])c2)c2ccc3ccccc3c2N1 (stereo not drawn)	.	15	93*	.	18
COc1ccc(N(CC(=O)NC2CC3CCC2C3)S(=O)(=O)c2ccc(C)cc2)cc1Cl (stereo not drawn)	-1	51*	8	-10	.
C[C@@H]1CN([C@@H](C)CO)S(=O)(=O)c2ccc(C#CC3CC3)cc2O[C@H]1CN(C)CC1CCCC1	-4	.	-7[16.7 µM]	4	.
O=C(Oc1ccc(-c2ccccc2)cc1)N1CCOCC1	.	.	-78	-17	86*
O=C(C[C@@H]1C=C[C@@H](NC(=O)c2ccccc2)[C@H](CO)O1)NCc1ccncn1	0	.	1[16.7 µM]	17	.
Cc1noc(C)c1NC(=O)N(C)C[C@H]1OCCCC[C@H](C)Oc2ccc(NS(=O)(=O)c3c(C)noc3C)cc2C(=O)N([C@@H](C)CO)C[C@@H]1C	1	.	18[16.7 µM]	-1	.
C[C@H]1Cn2cnc(C(=O)N3CCN(c4ccccc4)CC3)c2C(=O)N1	2	-3	88*	-42	.
CCC(=O)NCCc1nc(-c2ccccc2)no1	-2	0	60*	.	20
COc1ccc(/C=C(\CC(=O)O)c2nc3ccccc3s2)cc1O	0	5	-10	2	2
Nc1ccc2cc3[nH]c4cc(N)ccc4c3nc2c1	7	5	61*	.	-82
COc1ccc2c3c(n(C)c2c1)[C@@H](CO)N(CC1CC1)CC31CN(C(=O)c2ccc(F)cc2)C1	-3	.	.	-16	.
O=C(c1cccc([N+](=O)[O-])c1)N1CCN(c2cccc(Cl)c2)CC1	.	.	-217	-8	3
O=C(Cc1ccccn1)NCC[C@H]1CC[C@H](NC(=O)Nc2ccc(C(F)(F)F)cc2)[C@H](CO)O1	22*	.	-6[16.7 µM]	-1	.
COc1cccc(CNC(=O)C[C@@H]2C=C[C@H](NC(=O)C3CC3)[C@@H](CO)O2)c1	2	.	10[16.7 µM]	-3	.
COc1ccc(NC(=O)c2ccco2)cc1NC(=O)c1cccc(OC(C)C)c1	.	-6	113*	.	.
COc1ccc2c3c([nH]c2c1)[C@H](CO)N(Cc1cccc(F)c1)CC31CCN(C(C)=O)CC1	3	.	.	2	.
COc1ccc(C(=O)N/N=C/c2ccc(OC)c(CSc3ccccn3)c2)cc1	1	-6	9	1	9
C[C@H]1CN([C@@H](C)CO)C(=O)Cc2cc(NS(=O)(=O)c3cccs3)ccc2O[C@H]1CN(C)Cc1ccc(Cl)c(Cl)c1	1	.	-8[16.7 µM]	-21	.
CCCc1cnc(N2CCN(C(=O)c3ccc(F)cc3)CC2)nc1	-5	3	4	-4	-12
SMILES	F508del corr	Wnt act	Env fusion inh	INS-1E GSIS act	MITF TRPM1 HTS
CCCNC(=O)N1CC2(CN(C(C)=O)C2)c2c(n(C)c3cc(OC)ccc23)[C@@H]1CO	.	.	.	50	.
CO[C@@H]1CN(C)C(=O)c2ccc(NS(=O)(=O)c3cn(C)cn3)cc2OC[C@@H](C)N(Cc2ccc(C(F)(F)F)cc2)C[C@H]1C	-1	.	.	-12	.
COc1cc(C(=O)c2cocc2C(=O)c2ccc3c(c2)OCO3)cc(OC)c1OC	13*	-4	-382	4	-8
CO[C@H]1CN(C)C(=O)c2cc(NC(=O)C3CCCC3)ccc2OC[C@H](C)N(S(C)(=O)=O)C[C@H]1C	-3	.	.	11	.
CCn1c(C(=O)NC2CCC(C)CC2)cc2sccc21 (stereo not drawn)	-3	16	-41	-6	92*
Cc1ccc(-c2nc3ccc(Cl)cn3c2Cc2cccc(Cl)c2)cc1	-2	46*	-141	.	.
Nc1ccc2c(c1Br)Cc1ccccc1-2	-4	27	-10	.	-1
O=[N+]([O-])c1cccc(-c2noc(-c3cccs3)n2)c1	1	48*	-302	.	49
C[C@@H]1CN([C@H](C)CO)C(=O)c2cccc(NS(=O)(=O)c3ccc(F)cc3)c2O[C@H]1CN(C)S(=O)(=O)c1ccccc1	1	.	4[16.7 µM]	13	.
Cc1nnc(SCc2ccccc2)nc1-c1ccccc1	-1	?	-46	-4	88*
COc1ccc(NN=Nc2ccc([N+](=O)[O-])cc2)cc1	-1	8	-79	-3	99*
COc1ccc(S(=O)(=O)Nc2ccc3c(c2)CC(=O)N([C@H](C)CO)C[C@H](C)[C@@H](CN(C)S(=O)(=O)c2ccc(F)cc2)O3)cc1	1	.	25[16.7 µM]	-33	.
O=C(NCc1ccccn1)c1n[nH]c(=O)c2ccccc12	8.6*	-2	-5	32	10
CCc1nnc(NC(=O)c2ccc(S(=O)(=O)N(CC)Cc3ccccc3)cc2)o1	.	.	?	.	-10
O=C(NN=Cc1ccc(OC(F)F)cc1)c1ccc(NS(=O)(=O)c2cccs2)cc1	-4	51*	-13	-9	30
CC1CCN(C(=O)CNC(=O)c2ccc(Br)o2)CC1	2	38*	-21	18	71
C[C@@H]1CCCCO[C@H](CN(C)Cc2ccccc2)[C@H](C)CN([C@H](C)CO)C(=O)c2cc(NC(=O)Nc3ccc(C(F)(F)F)cc3)ccc2O1	?	.	?	-13	.
COc1cc2c[n+](C)c3c4ccccc4ccc3c2cc1OC	9.7*	14	36	-17	0
CC(C)(C)OC(=O)N1CCC(NC(=O)c2ncn(Cc3ccccc3)c2C(=O)NC2CCN(C(=O)OC(C)(C)C)CC2)CC1	0	-6	12	-36	432*
Nc1ncnc2c1ncn2[C@@H]1O[C@H](CO)[C@@H](O)[C@H]1O	2	1	32	.	11
O=[N+]([O-])c1ccccc1NCCOc1ccccc1	.	67*	-326	-17	65
COc1ccc(CN(C)C[C@H]2OCCCC[C@@H](C)Oc3ccc(NC(=O)NC(C)C)cc3C(=O)N([C@@H](C)CO)C[C@H]2C)cc1	2	.	-6[16.7 µM]	2	.

Screening data: PubChem BioAssay, Broad Institute
